In PubChem BioAssay (NCI):
About 79,000 compounds went through this panel and 15% of them were active in at least one assay; those are over-represented in the sample as a whole. A number with no mark means an inactive call. The source made the active and inactive calls. Cut-off read from the data, not from the text of the source: active = growth inhibition above about 70%; inactive = the rest.

Assay: NCI Yeast Anticancer Drug Screen. Data for the mlh1 rad18 strain (AID 175)
Settings: S. cerevisiae mlh1 rad18 strain growth inhibition; at 50.0 µM (retest, dose inferred, filed as 5.0); active compounds read high
Procedure, shortened: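 Yeast w/ defined DNA-repair lesions; compound exposure; growth vs vehicle controls → % inhibition.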
With `CCCCCCCCCC(=O)NN=C(C)C` the growth inhibition was 46%. With `O=C(/C=C/c1ccccc1)C1(c2ccccc2)CC1` the growth inhibition was -93%. With `Nc1n[n+](-c2ccccc2)no1` the growth inhibition was 68%. In the case of `N#CC(C#N)=C(c1ccccc1)c1ccccc1`, the growth inhibition is reported as 100% (active). For `CS(=O)(=O)OCCCN(CCCOS(C)(=O)=O)c1ccc(C=Nc2ccc(-c3csc(COc4ccc(Br)cc4Br)n3)cc2)cc1`, the growth inhibition was 85% (active). In the case of `CSc1ncnc2ncn(C3OC(CO)C(O)C3O)c12` (stereo not given), the growth inhibition is reported as -21%. With `CNC(=O)c1ccc(OC)cc1C1(O)c2ccccc2CCc2ccccc21` the growth inhibition was 76% (active). For `O=[N+]([O-])c1ccc(Oc2c(Cl)cccc2Cl)cc1`, the growth inhibition was 13%. In the case of `CN(C)C(=O)c1ccc(SC(=S)NCc2ccccc2)cc1`, the growth inhibition is reported as 42%. For `CC(C)c1ccc(C(=O)OC2CCCCC2)cc1`, the growth inhibition was 96% (active). With `O=C(Nc1ccc(C(=O)c2ccccc2)cc1)Nc1ccc(Cl)c(Cl)c1` the growth inhibition was 97% (active). With `O=C1c2ccccc2C(=O)c2sc(Nc3ccc(Cl)cc3)nc21` the growth inhibition was 98% (active). In the case of `O=C1NC(=O)N(c2ccc([N+](=O)[O-])cc2)C1=O`, the growth inhibition is reported as 7%. `CCN(CC)CCNc1nc(N)c2nc(-c3ccccc3)c(-c3ccccc3)nc2n1` gave a growth inhibition of 56%. With `CCCCCCCCOc1ccc(/C=C/C(C)=N/NC(N)=NC)cc1OC` the growth inhibition was 98% (active). `CC1=NN(C(=O)c2ccc(Cl)cc2)C(=O)C1N=Nc1ccc(S(=O)(=O)Nc2ncccn2)cc1` (stereo not given) showed a growth inhibition of 20%. With `CCOC(=O)C(Br)C(Br)c1cccc([N+](=O)[O-])c1` (stereo not given) the growth inhibition was 99% (active). With `Cc1ccccc1N1CCN(c2c3c(nc4ccccc24)CCCCC3)CC1` the growth inhibition was 94% (active). For `O=S(=O)(O)SCCNCCCCCC1CCCCC1`, the growth inhibition was 93% (active). In the case of `CC([N+](=O)[O-])C1(O)C(=O)c2cccc3cccc1c23` (stereo not given), the growth inhibition is reported as 86% (active). Work on `CCS(CC)(CC)CC1CCCC2=CCC(P(=O)(c3ccccc3)c3ccccc3)CC21` (stereo not given) yielded a growth inhibition of -9%. In the case of `O=C(O)C(CS)Nc1c2ccccc2nc2ccccc12` (stereo not given), the growth inhibition is reported as 81% (active). In the case of `CCCCCCCCCCCC1C(C#N)C(=O)NC(=O)C1C#N` (stereo not given), the growth inhibition is reported as 90% (active). In the case of `O=C(O)CCSSCCCCCS(=O)O`, the growth inhibition is reported as 9%. In the case of `CC(C)CNc1cc(Cl)nc(N)n1`, the growth inhibition is reported as -5%.
